Screening data (PubChem)
tim10-1 inh: growth inhibitors of tim10-1 mutant yeast, primary screen, luminescence, uHTS; S. cerevisiae tim10-1 ts strain growth, BacTiter-Glo, 24 h; inhibition, % at 20 µM; 2.2% of 330,000 active; AID 463190, 2010;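 active = inhibition of at least 40%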;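 note: mutant grown at 25 °C; 0% = DMSO wells with yeast and 100% = wells holding no yeast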
EBI2 antag: EBI2 receptor antagonists, beta-arrestin recruitment, primary screen, cell-based, luminescence, 7a,25-OHC stimulation, uHTS; G-protein coupled receptor 183 (Homo sapiens), P32249; AID 651636, 2012; inhibition, % at 5 µM; 0.81% of 360,000 active; 7a,25-OHC stimulated; in the data active = inhibition above about 38%;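 note: enzyme fragment complementation signal reports receptor beta-arrestin coupling in cells; 0% = agonist plus DMSO wells and 100% = wells without agonist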
Target sequence (P32249 whole entry, looked up, the tested form may be a part): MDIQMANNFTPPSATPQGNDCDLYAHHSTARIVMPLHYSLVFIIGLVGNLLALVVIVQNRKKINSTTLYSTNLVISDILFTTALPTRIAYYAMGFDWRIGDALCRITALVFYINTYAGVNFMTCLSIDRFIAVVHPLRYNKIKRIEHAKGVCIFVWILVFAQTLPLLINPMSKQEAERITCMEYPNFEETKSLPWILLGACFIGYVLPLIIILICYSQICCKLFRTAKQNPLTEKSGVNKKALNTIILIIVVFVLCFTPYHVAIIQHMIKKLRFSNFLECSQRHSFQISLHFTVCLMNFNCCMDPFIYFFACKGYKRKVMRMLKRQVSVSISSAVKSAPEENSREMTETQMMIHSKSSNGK
tim23-1 inh: growth inhibitors of tim23-1 mutant yeast, primary screen, luminescence, uHTS. S. cerevisiae tim23-1 growth, BacTiter-Glo luminescence, 24 h. inhibition, % at 20 µM. 1.3% of 330,000 active. AID 463212, 2010;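 active = growth inhibition of the mutant yeast at or above 50%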;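 note: temperature-sensitive mutant grown at 25 °C; plate controls were DMSO-treated mutant yeast for no effect and medium wells lacking yeast for full effect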
PfHsp90 set2: growth inhibition of PfHsp90-expressing yeast, primary screen, antimalarial PfHsp90 inhibitor project, S. cerevisiae, BacTiter-Glo luminescence, single point, set 2; BacTiter-Glo ATP, 48 h; yeast lacking PDR1 and PDR3 efflux regulators; inhibition, % at 9.4 µM; 0.32% of 310,000 active; AID 504621, 2011;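 active = every replicate shows inhibition above about 80%, whatever the replicate mean, limit read from the data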;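 note: 0% = DMSO neutral controls and 100% = 20 µM radicicol positive controls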
SKKanGAS inh: S. pyogenes SKKanGAS growth inhibitors in kanamycin, primary screen, streptokinase expression inhibitor project, SKKanGAS strain, BacTiter-Glo luminescence. inhibition, % at 7.5 µM. 1.3% of 300,000 active. 6 h;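 active = mean replicate score, as percent of positive control median, at least 50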;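 note: strain carries kanamycin resistance gene driven by streptokinase promoter and grows in 40 µg/ml kanamycin; loss of luminescence reflects streptokinase promoter inhibition or plain growth inhibition; 0% = median of DMSO wells and 100% = positive control at its reference dose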
TIM10 inh: growth inhibitors of isogenic TIM10 control yeast, primary screen, counter-screen for tim10-1 yeast inhibitor project, luminescence, uHTS. 1.4% of 330,000 active. AID 463195, 2010. S. cerevisiae TIM10 strain growth, BacTiter-Glo luminescence, 24 h. inhibition, % at 10 µM;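 active = inhibition of 40% or more at the single tested concentration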;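 note: wild-type TIM10 isogenic control strain grown at permissive 25 °C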
tim10 confirm: growth inhibitors of wild-type TIM10 yeast, confirmation, counter-screen for tim10-1 synthetic lethality project, single concentration, luminescence, S. cerevisiae; shares compounds with TIM10 inh; S. cerevisiae tim10 strain growth, BacTiter-Glo luminescence, 24 h; inhibition, % at 10 µM; 63% of 4,600 active;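 active = inhibition of yeast growth at or above a set limit in either of two replicates at 10 µM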;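 note: this counterscreen used the strain with wild-type TIM10; 0% = yeast with DMSO and 100% = medium wells lacking yeast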
tim23-1 conf: tim23-1 mutant yeast growth inhibitors, confirmation, luminescence, single concentration; shares compounds with tim23-1 inh; S. cerevisiae tim23-1 growth, BacTiter-Glo luminescence, 24 h; inhibition, % at 20 µM; 83% of 4,400 active; AID 463218, 2010;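 active = inhibition above about 39% in either of two replicate wells at 20 µM, limit read from the data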;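 note: temperature-sensitive tim23-1 mutant grown at 25 °C; 0% = DMSO wells with yeast and 100% = medium wells without yeast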
* marks the source's active call; other numbers are inactive results. This is a sample that favours compounds with a hit; in the whole collection about 4.7% have one here.

Screening CCOC(=O)c1cnc(-n2nc(C)cc2C)nc1NC1CCCC1 returned tim10-1 inh 38.7, EBI2 antag -8.1, tim23-1 inh 52.3*, PfHsp90 set2 -35.0, SKKanGAS inh 96.5*, TIM10 inh 44.6*, tim10 confirm 50.8* and tim23-1 conf 43.5*.
Screening O=C(CSc1nnc(-c2ccc(Cl)cc2Cl)n1C1CCCCC1)N1CCCC1 returned tim10-1 inh 25.9, EBI2 antag -1.4, tim23-1 inh 30.0, PfHsp90 set2 -6.4, SKKanGAS inh -4.2 and TIM10 inh 11.9.
For CCOc1cc(/C=N/Nc2nc(Nc3ccccc3)nc(N3CCCCC3)n2)ccc1OCC(=O)O the results were tim10-1 inh 29.7, EBI2 antag -6.5, tim23-1 inh 21.5, PfHsp90 set2 2.8, SKKanGAS inh 31.0 and TIM10 inh 19.0.
`O=C(Nc1ccc2nc3n(c(=O)c2c1)CCCCC3)c1ccccn1` gave tim10-1 inh 35.1, EBI2 antag 1.0, tim23-1 inh 54.5*, PfHsp90 set2 4.1, SKKanGAS inh -7.6, TIM10 inh 45.5*, tim10 confirm 36.1* and tim23-1 conf 68.5*.
Cc1nn2c(NCc3ccccn3)c3c(nc2c1-c1ccccc1)CCC3 was read as tim10-1 inh 25.3, EBI2 antag -7.7, tim23-1 inh 56.3*, SKKanGAS inh 42.0, TIM10 inh 55.3*, tim10 confirm 52.3* and tim23-1 conf 57.1*.
Oc1c(Cl)cc(Cl)cc1C=Nc1ccc(N2CCOCC2)cc1 was read as tim10-1 inh 16.3, EBI2 antag 1.9, tim23-1 inh 73.9*, PfHsp90 set2 -20.6, SKKanGAS inh 4.3, TIM10 inh 65.7*, tim10 confirm 17.5 and tim23-1 conf 38.5*.
Screening O=C1NC2=C(C(=O)OC2)C(c2ccc(OC(F)(F)F)cc2)N1 (stereo not drawn) returned tim10-1 inh 6.9, EBI2 antag -4.0, tim23-1 inh -0.8, PfHsp90 set2 -3.8, SKKanGAS inh -5.1 and TIM10 inh -22.5.
`Clc1ccc(-c2nnc(NCc3ccccc3)c3ccccc23)cc1` gave tim10-1 inh 31.9, EBI2 antag 27.4, tim23-1 inh 68.0*, PfHsp90 set2 2.8, SKKanGAS inh 11.8, TIM10 inh 54.2*, tim10 confirm 56.8* and tim23-1 conf 71.0*.
`O=C(COn1nnc2ccccc21)N1CCN(Cc2ccccc2)CC1` gave tim10-1 inh -4.1, EBI2 antag 0.1, tim23-1 inh 0.1, PfHsp90 set2 -20.7, SKKanGAS inh 5.7 and TIM10 inh 7.1.
C[C@H](NC(=O)c1nc[nH]c1C(=O)N[C@@H](Cc1ccccc1)C(=O)OC(C)(C)C)C(=O)OC(C)(C)C was read as tim10-1 inh 20.0, EBI2 antag -20.3, tim23-1 inh 19.2, PfHsp90 set2 -20.0, SKKanGAS inh 6.6 and TIM10 inh 6.7.
Screening Cc1ccc(C(=O)/C=C/c2ccccc2[N+](=O)[O-])cc1 returned tim10-1 inh 29.8, EBI2 antag 1.8, tim23-1 inh 59.0*, PfHsp90 set2 11.8, SKKanGAS inh -4.5, TIM10 inh 49.7*, tim10 confirm 38.1* and tim23-1 conf 62.0*.
Screening COc1ccccc1CN1CC(C(=O)N2CCC(C(=O)c3ccccc3)CC2)CCC1=O (stereo not drawn) returned tim10-1 inh -4.9, EBI2 antag 0.1, tim23-1 inh 11.2, PfHsp90 set2 8.5, SKKanGAS inh -4.0 and TIM10 inh -0.5.
For C=CCSC(=C(C#N)C#N)c1cc2c([nH]1)CCCC2 the results were tim10-1 inh 28.6, EBI2 antag 9.7, tim23-1 inh 52.5*, PfHsp90 set2 -26.4, SKKanGAS inh 3.1, TIM10 inh 40.8*, tim10 confirm 23.1 and tim23-1 conf 62.5*.
Screening CC(=Cc1ccccc1)C=C1SC(=S)N(CCCC(=O)Nc2ccc(C(=O)O)c(O)c2)C1=O returned EBI2 antag 9.3.
For COC(=O)Cc1ccc(NC(=S)NCCSc2ccc(Cl)cc2)cc1 the results were tim10-1 inh 35.0, EBI2 antag 2.0, tim23-1 inh 50.1*, PfHsp90 set2 -11.6, SKKanGAS inh -14.1, TIM10 inh 44.1*, tim10 confirm 42.4* and tim23-1 conf 42.8*.
O=C(Nc1ccc2nc3n(c(=O)c2c1)CCCCC3)c1cc([N+](=O)[O-])ccc1F was read as tim10-1 inh 38.5, EBI2 antag -2.8, tim23-1 inh 67.6*, PfHsp90 set2 2.9, SKKanGAS inh 19.4, TIM10 inh 48.0*, tim10 confirm 46.5* and tim23-1 conf 54.9*.
CN1CCc2cc3c(c4c2[C@H]1[C@H](O)c1ccccc1-4)OCO3 was read as tim10-1 inh 35.7, EBI2 antag -36.1, tim23-1 inh 57.9*, PfHsp90 set2 -14.0, SKKanGAS inh 3.6, TIM10 inh 53.1*, tim10 confirm 68.1* and tim23-1 conf 62.6*.
Cc1c(C)c2ccc(OC3CCCCC3=O)cc2oc1=O (stereo not drawn) was read as tim10-1 inh 19.4, EBI2 antag 0.2, tim23-1 inh 15.7, PfHsp90 set2 -5.9, SKKanGAS inh 0.2 and TIM10 inh -11.6.
COc1ccc(N=C(C)C2=C(O)c3ccccc3C2=O)cc1 was read as tim10-1 inh 35.4, EBI2 antag 10.9, tim23-1 inh 58.4*, PfHsp90 set2 -19.9, SKKanGAS inh -1.2, TIM10 inh 62.2*, tim10 confirm 12.2 and tim23-1 conf 68.2*.
`Cc1ccc2c(c1)/C(=N/OS(=O)(=O)c1ccccc1)CCS2` gave tim10-1 inh 27.8, EBI2 antag -16.2, tim23-1 inh 1.9, SKKanGAS inh 6.0 and TIM10 inh 8.9.
CCc1sc(C(=O)Nc2ccc3c(c2)OCCO3)cc1Br was read as tim10-1 inh 39.0, EBI2 antag 22.6, tim23-1 inh 78.7*, PfHsp90 set2 5.2, SKKanGAS inh 1.0, TIM10 inh 54.0*, tim10 confirm 47.3* and tim23-1 conf 84.9*.
N#CC(C(=O)Nc1cccc(Cl)c1)=C1Nc2ccccc2N1 was read as tim10-1 inh 15.4, EBI2 antag 3.7, tim23-1 inh -16.8, PfHsp90 set2 -10.4, SKKanGAS inh -1.8 and TIM10 inh -0.7.
